Shown are actives, neighbours in structure and some others; about 12% of the full set was active somewhere.
JMJD2A Tudor inh – qHTS Assay for Inhibitors of JMJD2A-Tudor Domain; Lysine-specific demethylase 4A (Homo sapiens), O75164; AlphaScreen JMJD2A-Tudor / H3K4me3 peptide binding; Potency, µM (doses to about 114 µM), for inactives: top-dose activity change, negative = inhibition, most hits filed as inhibitors; hit rate 4.4% among 390,000; AID 504339, 2011; further: potency means the concentration at half of the fitted maximal effect; on the % scale 0 is the no-effect control and ±100 the full control effect; nearly all actives have a fitted effect of over 50% in size
G9a inh – qHTS Assay for Inhibitors of Histone Lysine Methyltransferase G9a | Potency, µM (series often up to 102 µM), inactives show at the highest dose activity, negative = inhibition, hits mostly inhibitors | hit rate 8.8% among 350,000 | AID 504332, 2011 | G9a H3K9 monomethylation, AlphaScreen, 2 h; further: potency means the concentration at half of the fitted maximal effect; on the % scale 0 is the no-effect control and ±100 the full control effect; nearly all actives have a fitted effect of over 75% in size
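AlphaScreen read-out: biotin-H3K9 peptide (500 nM) methylation by 20 nM enzyme with 20 uM SAM, 2 h at room temperature after 15 min compound preincubation; anti-monomethyl H3K9 antibody plus donor/acceptor beads, 10 min dark.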
HP1b chromo inh – HTS for Inhibitors of HP1-beta Chromodomain Interactions with Methylated Histone Tails | hit rate 0.56% among 390,000 | AlphaScreen HP1-beta / biotin-H3K9me3 peptide binding | Potency, µM (titrated, usually from 114 µM), without a hit: at the highest dose activity change, negative = inhibition, hits mostly inhibitors; further: potency means the concentration at half of the fitted maximal effect; nearly all actives have a fitted effect of over 70% in size
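Compound inhibition of the preformed complex between 50 nM HP1-beta and 50 nM biotinylated H3K9me3 peptide was read by AlphaScreen. Buffer was PBS pH 7.4 with 0.01% Tween-20. Incubations ran 30 min at room temperature, with 10 ug/mL donor/acceptor beads.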
PI5P4Ka inh – qHTS for Inhibitors of phosphatidylinositol 5-phosphate 4-kinase (PI5P4K); hit rate 1.2% among 330,000; AID 652105, 2013; max response, %; PI5P4Kalpha enzyme, ADP-Glo luminescence, 60 min; stronger effect = lower value; active means max response of -50% or lower; inconclusive means between -30% and -50%; inactive means -30% or higher; further: value at the top dose of about 77 µM; on the % scale 0 is the no-effect control and ±100 the full control effect
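Quantitative HTS of the MLSMR library against PI5P4Kalpha with substrate. ATP added last at 5 microM final; room temperature, 60 minutes. Remaining ATP depleted, ADP converted and read as luminescence.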
BAZ2B inh – qHTS Assay for Inhibitors of BAZ2B; Potency, µM (doses to about 114 µM), without a hit: at the top dose activity change, negative = inhibition, most hits filed as inhibitors; hit rate 4.4% among 360,000; AlphaScreen BAZ2B-H3K14Ac peptide displacement; Bromodomain adjacent to zinc finger domain protein 2B (Homo sapiens), Q9UIF8; further: potency means the concentration at half of the fitted maximal effect; on the % scale 0 is the no-effect control and ±100 the full control effect; nearly all actives have a fitted effect of over 60% in size
Target sequence (Q9UIF8 whole entry, looked up, the tested form may be a part): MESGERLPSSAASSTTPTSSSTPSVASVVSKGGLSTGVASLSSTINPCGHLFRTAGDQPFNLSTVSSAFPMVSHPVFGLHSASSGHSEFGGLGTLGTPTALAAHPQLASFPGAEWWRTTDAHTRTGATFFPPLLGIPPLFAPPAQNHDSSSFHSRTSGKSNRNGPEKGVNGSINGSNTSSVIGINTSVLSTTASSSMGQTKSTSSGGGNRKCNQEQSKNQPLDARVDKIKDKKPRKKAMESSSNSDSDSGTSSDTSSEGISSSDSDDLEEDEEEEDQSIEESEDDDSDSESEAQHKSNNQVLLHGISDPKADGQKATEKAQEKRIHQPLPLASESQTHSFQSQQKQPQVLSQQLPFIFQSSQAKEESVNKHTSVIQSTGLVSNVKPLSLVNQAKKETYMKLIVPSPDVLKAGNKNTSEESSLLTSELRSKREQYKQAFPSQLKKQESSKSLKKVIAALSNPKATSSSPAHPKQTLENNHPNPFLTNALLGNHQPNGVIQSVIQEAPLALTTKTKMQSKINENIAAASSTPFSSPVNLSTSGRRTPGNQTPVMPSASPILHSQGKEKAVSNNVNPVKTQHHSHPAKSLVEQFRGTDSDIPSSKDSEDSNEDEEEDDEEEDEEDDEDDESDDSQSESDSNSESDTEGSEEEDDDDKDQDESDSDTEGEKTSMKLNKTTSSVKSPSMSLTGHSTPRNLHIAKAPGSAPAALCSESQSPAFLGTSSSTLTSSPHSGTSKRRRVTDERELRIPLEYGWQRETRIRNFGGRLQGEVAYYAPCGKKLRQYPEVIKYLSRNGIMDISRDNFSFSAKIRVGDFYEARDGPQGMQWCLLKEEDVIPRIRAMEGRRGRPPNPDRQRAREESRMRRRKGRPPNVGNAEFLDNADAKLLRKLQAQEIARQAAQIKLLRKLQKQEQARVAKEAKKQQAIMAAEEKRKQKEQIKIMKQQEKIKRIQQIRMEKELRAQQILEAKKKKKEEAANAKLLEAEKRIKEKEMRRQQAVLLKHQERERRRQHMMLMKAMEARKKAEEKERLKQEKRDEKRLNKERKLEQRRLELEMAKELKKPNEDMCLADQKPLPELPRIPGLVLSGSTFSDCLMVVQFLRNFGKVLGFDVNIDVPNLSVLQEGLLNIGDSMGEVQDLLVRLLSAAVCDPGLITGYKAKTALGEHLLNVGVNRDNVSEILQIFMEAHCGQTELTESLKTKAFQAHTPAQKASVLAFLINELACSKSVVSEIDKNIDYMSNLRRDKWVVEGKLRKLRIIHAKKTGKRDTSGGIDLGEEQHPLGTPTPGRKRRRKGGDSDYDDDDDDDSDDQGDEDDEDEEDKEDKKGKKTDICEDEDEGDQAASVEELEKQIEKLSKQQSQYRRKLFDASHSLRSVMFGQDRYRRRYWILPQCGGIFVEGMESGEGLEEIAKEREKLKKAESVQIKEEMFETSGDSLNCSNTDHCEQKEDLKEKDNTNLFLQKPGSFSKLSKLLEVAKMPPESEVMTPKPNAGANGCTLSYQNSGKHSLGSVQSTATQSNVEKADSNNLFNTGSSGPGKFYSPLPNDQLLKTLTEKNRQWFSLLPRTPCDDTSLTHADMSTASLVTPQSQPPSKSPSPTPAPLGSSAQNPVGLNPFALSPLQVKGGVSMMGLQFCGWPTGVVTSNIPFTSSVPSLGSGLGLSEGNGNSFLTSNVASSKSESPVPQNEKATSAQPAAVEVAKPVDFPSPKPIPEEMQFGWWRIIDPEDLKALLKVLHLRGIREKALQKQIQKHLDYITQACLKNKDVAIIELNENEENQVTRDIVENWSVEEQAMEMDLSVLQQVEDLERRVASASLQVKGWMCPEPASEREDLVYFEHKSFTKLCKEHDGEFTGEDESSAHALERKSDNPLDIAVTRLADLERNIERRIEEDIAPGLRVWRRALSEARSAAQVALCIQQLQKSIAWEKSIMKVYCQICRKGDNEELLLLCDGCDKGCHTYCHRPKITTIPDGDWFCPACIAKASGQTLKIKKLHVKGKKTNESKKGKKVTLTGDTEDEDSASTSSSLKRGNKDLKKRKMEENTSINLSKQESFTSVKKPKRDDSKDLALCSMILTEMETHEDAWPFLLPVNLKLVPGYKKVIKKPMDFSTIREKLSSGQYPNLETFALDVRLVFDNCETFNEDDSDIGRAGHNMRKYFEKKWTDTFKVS
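BAZ2B 50 nM plus b-H3(5-23)K14Ac 50 nM, PBS pH 7.4/0.01% Tween-20, 30 min RT; compound added (max 110 uM), 30 min RT; streptavidin donor/Ni-chelate acceptor beads 10 ug/mL final, 20 min dark; AlphaScreen read.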
PLK1 PBD inh – qHTS for Inhibitors of PLK1-PDB (polo-like kinase 1 - polo-box domain): Primary Screen; Serine/threonine-protein kinase PLK1 (Homo sapiens), P53350; Plk1 PBD binding of FITC phosphopeptide, fluorescence polarization; Potency, µM, for inactives: max response, negative = inhibition, usual class: inhibitors; hit rate 2.8% among 360,000; AID 720504, 2013; further: potency means the concentration at half of the fitted maximal effect; series mostly up to about 57 µM; on the % scale 0 is the no-effect control and ±100 the full control effect; nearly all actives have a fitted effect of over 65% in size
* marks the source's active call; other numbers are inactive results; ? = inconclusive; / = no result shown; [ ] = dose if it differs, or a comment. Unless noted, the call rests on the fitted dose curve; in most records, active means well fitted curve in the direction sought with a large enough effect; inconclusive means small, poorly fitted or top-dose-only effect, or another doubt; inactive means no such curve, though single readings can be large; an effect the other way counts as inactive or inconclusive.

SMILES | JMJD2A Tudor inh | G9a inh | HP1b chromo inh | PI5P4Ka inh | BAZ2B inh | PLK1 PBD inh
Cc1ccc(-n2c(CCC(=O)O)ccc2-c2cccs2)cc1Cl | ? | 13µM* | 1% | / | ? | /
COc1cc2c(s1)c1cnn(Cc3ccccc3F)c(=O)c1n2C | -30% | / | / | / | / | /
CCCOc1ccc(-c2nn(-c3ccccc3)cc2C2NC(=O)NC(C)=C2C(=O)OC(C)C)cc1 (stereo not drawn) | -35% | -41%[59 µM] | 7% | / | ? | /
CCC(=O)Nc1nnc(-c2ccco2)o1 | 45µM* | 22µM* | 31% | 0 | ? | 1%
CN(Cc1ccccc1)C1=CC(=[N+]2CCCC2)CC(C)(C)C1 | 8.9µM* | ? | ? | -6 | 3% | ?
COc1cc(C(=O)Nc2ccccc2C(=O)NCc2cccnc2)cc(OC)c1OC | -4% | 24% | 8% | 2 | 3% | 3%
CCn1c(N2CCC(Cc3ccccc3)CC2)nc2c1c(=O)[nH]c(=O)n2C | -27%[11.4 µM] | ? | ? | 4 | ? | 30µM*
CNc1ccc(C(=O)OCC(=O)NCc2ccc3c(c2)OCO3)cc1[N+](=O)[O-] | 0% | -18%[59 µM] | 36% | -7 | 6% | -16%
O=C(NCCN1CCc2ccccc2C1)C1CC(=O)N(C2CCCC2)C1 (stereo not drawn) | 89µM* | -36%[0.0925 µM] | 14% | / | ? | -3%
O=C(Nc1ccc2c(c1)OCO2)C1CCCN(c2nc3ccccc3s2)C1 (stereo not drawn) | -25% | 3.2µM* | -5% | / | -35% | -7%
CC1(C)CC(N2CCN(c3ccccc3)CC2)=CC(=[N+]2CCCC2)C1 | ? | 45µM* | 38% | / | 5% | 3%
CCOC(=O)c1scc(-c2ccccc2)c1S(=O)(=O)Nc1cc(Cl)c(OC)cc1OC | -24% | 10µM* | ? | / | ? | /
Cc1ccc(C(c2nnnn2CC2CCCO2)N2CCN(C(=O)c3ccco3)CC2)cc1 (stereo not drawn) | -4% | 76%[59 µM] | 41% | 1 | -35% | -1%
COc1cc(/C=C2/C(=N)N3OC(C)=CC3=NC2=O)ccc1OCCOc1ccc(C)cc1 | 5%[57.1 µM] | 10%[0.0925 µM] | 12% | -4 | 9% | -3%
COc1ccc(OCC(=O)NNC(=O)Cn2c(=O)cnc3ccccc32)cc1 | -1% | 71µM* | 44% | -3 | ? | 8%
Cc1ccccc1CC(=O)N1CC(C)OC(C)C1 (stereo not drawn) | -6% | 21% | 7% | 0 | 3% | -7%
COc1ccc(S(=O)(=O)NCCc2sc(C)nc2C)cc1F | -2% | -33%[59 µM] | 30%[57 µM] | / | 1% | /
CCOc1ccccc1NC(=O)CSC1=Nc2ccccc2C2=NC(CC(=O)NCc3ccc4c(c3)OCO4)C(=O)N12 (stereo not drawn) | -24% | 27%[59 µM] | 48% | / | -4% | /
Cc1ccc(N=Nc2ccc(O)cc2)c(Br)c1 | 35µM* | / | ? | 13 | 45µM* | -7%
COc1cc(CNc2cccc(F)c2)cc(Br)c1O | ? | ? | 3% | / | / | -6%
Cn1c(SCc2cccc([N+](=O)[O-])c2)nc2c(c1=O)SCC2 | 56µM* | ? | -15% | 2 | 71µM* | -9%
CN1C(=O)Cc2cc(S(=O)(=O)CCC(=O)N3CCN(c4ccc(Cl)cc4)CC3)ccc21 | -21% | 1%[59 µM] | 10% | / | -20% | /
O=C(COC(=O)CSc1ccc([N+](=O)[O-])cc1)NCCCc1ccccc1 | ? | / | -14% | ? | ? | 8.4µM*
c1ccc(-c2nc(-c3ccccn3)nc(-c3ccccn3)n2)nc1 | -18% | 47%[59 µM] | 10% | 3 | -4% | -2%
CC(=O)Nc1ccc(S(=O)(=O)Nc2nc3n(n2)C(c2ccccc2)C=C(c2ccc(Cl)cc2)N3)cc1 (stereo not drawn) | 9% | -33%[59 µM] | 80% | / | -2% | /
Cc1cccc(C(=O)n2nc(-c3cccnc3)nc2NCc2ccc(F)cc2)c1 | -10% | 9%[59 µM] | 25% | / | 3% | /
CC1=NN(Cc2ccccc2)C(=O)/C1=C\c1ccc(N(C)C)cc1 | ? | 11µM* | ? | 1 | 10µM* | -2%

Assay outcomes as filed in PubChem BioAssay.
